Assay results: paper PMC10668032, “Altered binding affinity of SIX1-Q177R correlates with enhanced WNT5A and WNT pathway effector expression in Wilms tumor”
In all, about 33,000 sequences were measured (“e-score”: median about -0.05, highest 2% from about 0.38 on). Many of the other results were omitted from the sample, so the highest values are more common in it than they were.

Each sequence was assayed against T1, SIX1-Q177R homeodomain (human, UniProt Q15475 108-198, Q177R) (assay: universal protein binding microarray; Universal all-10-mer PBM (8x60K, AMADID 030236), 300 nM GST-tagged protein, Alexa Fluor 488 anti-GST; buffer, salt, pH and temperature not stated (as in Berger); high values mean tight binding). Conditions: protein: ivt; tags: N-terminal GST; dsDNA, one strand shown.
T1 sequence: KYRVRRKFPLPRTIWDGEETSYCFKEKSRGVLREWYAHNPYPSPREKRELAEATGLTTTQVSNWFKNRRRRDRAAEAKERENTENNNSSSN
Summary of the method: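 Binding of GST-tagged homeodomains is given as 8-mer E-scores from the Universal PBM Analysis Suite. The proteins were produced by in vitro transcription/translation, quantified by anti-GST western blot against a recombinant GST standard curve, and applied in duplicate at 300 nM final concentration to universal 'all 10-mer' protein binding microarrays (8×60K format).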

Sequence	binding signal [E-score]
GAGTATAC	0.157 ± 0.0409
ACTCCGCT	0.185 ± 0.0321
ACTCCCGC	0.253 ± 0.0194
AGTACCCG	0.154 ± 0.00938
AAATGGTG	0.289 ± 0.00359
GCAATACC	0.166 ± 0.00689
AACACCAC	0.4833 ± 0.00244
ACCCACGA	0.153 ± 0.0296
ACCGACCC	0.192 ± 0.0372
GCGTGACA	0.254 ± 0.0158
CACCCCTA	0.283 ± 0.00661
CAAGGACA	0.194 ± 0.0363
CCCCGTCG	0.161 ± 0.0244
GCGAACCC	0.174 ± 0.0509
GGACACAC	0.382 ± 0.0328
GTGTCTAA	0.394 ± 0.0134
AAGTCGTG	0.169 ± 0.0361
CGAGGAAC	0.197 ± 0.0457
CCATACCC	0.218 ± 0.00536
ACTCGGTG	0.368 ± 0.00838
GGGTCGGA	0.227 ± 0.0525
ACACGTAT	0.388 ± 0.00574

Sequence	binding signal [E-score]
CCCTAGTC	0.167 ± 0.0143
AATGGGGT	0.246 ± 0.0257
CCGACCCG	0.176 ± 0.00738
GATACCGC	0.293 ± 0.00845
ACACTATC	0.342 ± 0.0149
CAGTGTTC	0.355 ± 0.0115
CAACACTC	0.36 ± 0.00549
ACGCCCAA	0.176 ± 0.019
ACTAGGTG	0.218 ± 0.00902
ACACGAGA	0.352 ± 0.0163
GTACACGA	0.4189 ± 0.00327
ACACCCAC	0.4683 ± 0.00307
AAGTGTAC	0.391 ± 0.0232
GAGATGTA	0.1954 ± 0.000318
GGCGTTAC	0.154 ± 0.00446
ACCCGTGC	0.1616 ± 0.000424
CGTGTGGC	0.181 ± 0.00793
ATTGTGTA	0.151 ± 0.0397
GGGTGCAA	0.261 ± 0.0357
GATAATAC	0.1568 ± 0.000269
CAATAGTG	0.17 ± 0.0397
ACGTGTGG	0.218 ± 0.0138

Sequence	binding signal [E-score]
ACCCTCTC	0.164 ± 0.0166
CACCAATC	0.287 ± 0.00449
TATCGTCA	0.211 ± 0.012
CACGAGTA	0.167 ± 0.0394
ATCGAGGG	0.167 ± 0.00486
AGGGTGTA	0.475 ± 0.00846
CCACGACA	0.27 ± 0.00989
CACCTCAC	0.354 ± 0.0133
AGTGTATG	0.36 ± 0.013
CCAGCACC	0.153 ± 0.0163
CTGGGGTA	0.194 ± 0.0256
ACACTTAT	0.349 ± 0.02
TGGGTACA	0.29 ± 0.00578
TACACAGA	0.152 ± 0.0583
GTGTTTGA	0.35 ± 0.00533
ACACGTGG	0.32 ± 0.00325
ATACGCCA	0.151 ± 0.00585
CATACTCC	0.21183 ± 0.000205
CGCTACAC	0.4023 ± 0.0021
CCTTATAA	0.179 ± 0.0218
CGCAATAC	0.276 ± 0.0226
TGTTAACA	0.389 ± 0.043

Sequence	binding signal [E-score]
AATAGGTG	0.207 ± 0.0434
ACATAGTG	0.19 ± 0.00926
TACACGTA	0.355 ± 0.0208
GTGGGTCA	0.166 ± 0.0309
GACACGCA	0.416 ± 0.0252
GGTATCGA	0.2937 ± 0.0007
CACTACGC	0.166 ± 0.0306
AATTGCAC	0.151 ± 0.0498
GGGTTCAC	0.184 ± 0.0552
CCGGTGTC	0.4894 ± 0.00404
GTGTGAGA	0.291 ± 0.0156
CACCTGGC	0.152 ± 0.00727
CACTAACC	0.17 ± 0.00501
CCCGCCGC	0.184 ± 0.0289
ACGGTGTC	0.4875 ± 0.00246
GTGTTAAC	0.415 ± 0.0316
ACCTATAA	0.177 ± 0.008
CACTACAC	0.443 ± 0.00461
ACTTACAC	0.449 ± 0.0178
AATACACC	0.46 ± 0.00939
ACTGGTAT	0.2685 ± 0.000262
